The record followed here is PubChem BioAssay.

A short description of this assay: probe aDKK1 binding to arrayed compounds – biochemical, biotinylated probe, 635/667 nm fluorescence, primary screen (AID 1099).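 Note: score merges 667nm spot fluorescence with signal to noise across triplicate slides; reference of the scale not given here.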 As to conditions: small-molecule microarray, higher = more signal.
`CCOC(=O)C[C@H]1[C@H](OC(=O)c2cc3ccccc3oc2=O)[C@@H](NC(=O)c2ccc3ccccc3n2)c2cc(OCCCO)ccc2N1C(=O)c1ccc2ccccc2n1` showed a composite z-score of 0.273.
The result for `CN1C(=O)C2C=CC(C(O)C3CCCCC3)N(N(c3ccccc3)c3ccccc3)C2C1=O` (stereo unspecified) reads 0.993.
To `COc1ccccc1CN1C(=O)c2ccccc2[C@@H](C(=O)NCC(C)C)[C@@H]1c1ccc(CO)cc1` belongs 0.543; to `COC(=O)[C@@]1(Cc2ccccc2)[C@H]2c3cc(C(=O)N(C)C)n(Cc4ccc(O)c(OC)c4)c3C[C@H]2CN1C(=O)c1ccccc1`, 0.722; to `CCOC(=O)C[C@H]1[C@H](OC(=O)c2ccccc2-c2ccccc2)[C@@H](NC(=O)c2ccccc2)c2cc(OCCCO)ccc2N1C(=O)Cc1ccc(OC)cc1`, -0.0327.
To `CCC[C@@H]1C[C@@]1(CCC)[C@@H](NC(=O)c1ccco1)c1ccc(Cl)cc1` belongs -0.0347; to `CN(C)CCCN1C(=O)[C@@]2(Cc3ccccc31)c1ccccc1C(=O)N(Cc1ccccc1)[C@H]2c1ccc(CO)cc1`, -0.152; to `O=C(NCc1ccccc1)[C@]1(Cc2ccccc2)N=C(c2ccc(OCCCO)cc2)O[C@@H]1c1ccccc1`, 0.857.
With `O=C1c2ccccc2[C@](Cc2ccccc2I)(C(=O)NC2CC2)[C@H](c2ccc(CO)cc2)N1Cc1ccccc1Cl`, the composite z-score was determined as 0.831.
To `C=C(C(=O)CC[C@H](OC(=O)c1cccnc1)c1ccc(OCCO)cc1)C(C)C` belongs -0.175.
To `COCCOC(=O)N1C(=O)[C@@]2(c3cc(C#CCCO)ccc31)[C@H](C(=O)N1CCc3cc(OC)c(OC)cc3C1)[C@H]1C(=O)O[C@H](c3ccccc3)[C@H](c3ccccc3)N1[C@@H]2c1ccc(OCCO)cc1` belongs 0.125.
For the molecule `C[N+](C)(C)CCCC[C@@H]1NC(=O)[C@H]2C[C@@H](C(=O)NCCCCCCN)[C@@H](c3cccc(OCCO)c3)N2C1=O`, the composite z-score was determined as 1.82.
The result for `COC(=O)C(CC#Cc1ccc2c(c1)[C@]1(C(=O)N2)[C@H](c2ccc(O)cc2)N2[C@H](c3ccccc3)[C@H](c3ccccc3)OC(=O)[C@H]2[C@@H]1C(N)=O)C(=O)OC` reads -0.207; that for `CN(C)C(=O)[C@@]1(CCC(=O)OC(C)(C)C)N=C(c2ccc(OCCCO)cc2)O[C@H]1c1ccccc1N=[N+]=[N-]`, 0.813; that for `CCOC(=O)C[C@H]1[C@H](OC(=O)Cc2ccc3c(c2)OCO3)[C@@H](NC(=O)c2ccccc2)c2cc(OCCCO)ccc2N1C(=O)c1ccc2ccccc2n1`, -0.0053.
To `O=[N+]([O-])c1ccc(C[n+]2ccc(-c3ccc(CO)cc3)cc2)o1` belongs -0.0024; to `NC(=O)[C@H]1[C@@H]2C(=O)O[C@@H](c3ccccc3)[C@@H](c3ccccc3)N2[C@@H](c2ccc(O)cc2)[C@]12C(=O)Nc1ccc(C#CC3(O)CCCCCC3)cc12`, 0.156; to `CN(C)C(=O)[C@@]1(Cc2ccccc2N=[N+]=[N-])N=C(c2ccc(OCCCO)cc2)O[C@H]1c1ccccc1N=[N+]=[N-]`, 1.19.
`NC(=O)NCC#Cc1ccc2c(c1)[C@]1(C(=O)N2)[C@H](c2ccc(O)cc2)N2[C@H](c3ccccc3)[C@H](c3ccccc3)OC(=O)[C@H]2[C@@H]1C(N)=O`: the composite z-score worked out at 0.431.
The result for `NC(=O)NCC#Cc1ccc2c(c1)[C@]1(C(=O)N2)[C@H](c2ccc(OCCO)cc2)N2[C@H](c3ccccc3)[C@H](c3ccccc3)OC(=O)[C@H]2[C@@H]1C(=O)N1CCN(c2ncccn2)CC1` reads -0.356.
`O=C1N(Cc2ccccc2)c2ccccc2[C@H]2OC(c3ccc(OCCCO)cc3)=N[C@@]12CCS(=O)(=O)c1ccccc1` gave a composite z-score of -0.0921.
To `COCC(=C=CC[C@@H](O)c1ccccc1OCCO)C[C@@H](O)c1ccccn1` belongs -0.0661; to `COc1ccc(C#Cc2ccc3c(c2)[C@]2(C(=O)N3)[C@H](c3ccc(OCCO)cc3)N3[C@H](c4ccccc4)[C@H](c4ccccc4)OC(=O)[C@H]3[C@@H]2C(=O)N2CCN(c3ncccn3)CC2)cc1`, -0.0149; to `COc1ccc(C(=O)Nc2ccc3c(c2)[C@]2(O[C@@H](CCO)[C@H]([Si](C)(C)c4ccc(OC)cc4)[C@H]2C)C(=O)N3Cc2ccccc2)cc1`, -0.0183.
The result for `CC(C)C[C@@H]1NC(=O)[C@@]23C(=O)N[C@@H](Cc4ccccc4)C2[C@H](C)[C@@]2(C)O[C@H]2C3/C=C/C/C=C\CNC(=O)[C@@H]2CCCN2C1=O` (stereo partly specified) reads -0.277.
To `Cc1cc(C)c(C(O)C2C=CC3C(=O)N(c4ccccc4)C(=O)C3N2Nc2ccc([N+](=O)[O-])cc2)c(C)c1` (stereo unspecified) belongs 0.74.
As to `CC[C@@H]1[C@@H]2C3C(=O)N(CC)C(=O)C3CC(=O)[C@@H]2[C@H](c2ccc(C)cc2)N1S(=O)(=O)c1ccc(C)cc1` (stereo partly specified), the composite z-score came out at 0.384.
As for `C=CCNC(=O)[C@@H]1[C@H]2C(=O)O[C@H](c3ccccc3)[C@H](c3ccccc3)N2[C@H](c2ccc(O)cc2)[C@@]12C(=O)Nc1ccc(C#CCCO)cc12`, the composite z-score was -0.25.
To `O=C1NC(=O)C2C1C=CC(C(O)c1ccc(-c3ccccc3)s1)N2Nc1ccccn1` (stereo unspecified) belongs 1.09; to `OCCCC1=CC(c2cccs2)N(Cc2cccc(OC(F)(F)F)c2)CC1` (stereo unspecified), -0.14.
The result for `O=C1OCC=C[C@H]2OC34C=CCN(CCN5CCOCC5)C(=O)[C@H]3N(CCCCCO)C(=O)[C@@H]4[C@@H]12` (stereo partly specified) reads -0.284; that for `CCCN1C(=O)[C@@]2(Cc3ccccc3)N=C(c3ccc(OCCCO)cc3)O[C@H]2c2ccccc21`, 0.0149; that for `C[N+](C)(C)CCCC[C@@H]1NC(=O)[C@@H]2C[C@H](C(=O)O)[C@H](c3cccc(OCCO)c3)N2C1=O`, -0.066.
The result for `C/C=C/[C@@H](CCn1cc([C@H](O)c2ccccc2)nn1)[Si](C)(C)c1ccc(OC)cc1` reads -0.414; that for `CCN(CC)c1ccc(N2CC=CC34O[C@@H]5/C=C\CCCOC(=O)C5[C@H]3C(=O)N(CCCCCCO)[C@@H]4C2=O)cc1` (stereo partly specified), -0.202; that for `COC(=O)[C@@]1(Cc2ccc(OC)cc2)[C@H]2c3cc(C(=O)N4CCCC4)n(CCF)c3C[C@H]2CN1C(=O)c1ccccc1`, 2.71.
